Test results taken from PubChem BioAssay AID1159580 (chemical genetic matrix, 2015).
“And” between values parts separate entries of the source, which are not always exact repeats. Equal values may be shown once. The whole screen tested about 5,500 compounds, of which about 2,000 (36%) were called active. Not shown: some 18% with an inconclusive outcome. Rule as the data show it: active = normalized growth mostly below about 0.91 (no sharp cut-off); inconclusive = no clear call, values can overlap the other calls; inactive = mostly above about 0.92. This is one part of the list.

Test: chemical genetic growth profiling, strain panel (AID 1159580);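 also: tested at 20 µM; growth read once vehicle control cultures reached saturation at 30 °C; 1 = growth at the plate median or of vehicle wells; lower values mean less growth of the strain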
Conditions: S. cerevisiae deletion strains, growth OD

Measured: normalized growth

Nc1ccccc1C(=O)CC(N)C(=O)O (stereo not drawn)
inactive: locus YAL021C, strain ccr4, stronger effect = lower value 1.01 | locus YAL026C, strain drs2, stronger effect = lower value 1.01 | locus YAL030W, strain snc1, stronger effect = lower value 0.992 | locus YBL061C, strain skt5, stronger effect = lower value 1 | locus YBR009C, strain hhf1, stronger effect = lower value 1.01 | locus YBR021W, strain FUR4, stronger effect = lower value 1.06 | locus YBR023C, strain chs3, stronger effect = lower value 1 | locus YBR171W, strain sec66, stronger effect = lower value 0.99 | locus YBR229C, strain ROT2, stronger effect = lower value 1.01 | locus YBR231C, strain swc5, stronger effect = lower value 0.97 | locus YBR279W, strain paf1, stronger effect = lower value 1.01 | locus YCL011C, strain gbp2, stronger effect = lower value 1.01 | locus YCL016C, strain dcc1, stronger effect = lower value 1 | locus YCL029C, strain bik1, stronger effect = lower value 0.968 | locus YCL069W, strain vba3, stronger effect = lower value 1.01 | locus YCR088W, strain abp1, stronger effect = lower value 0.989 | locus YDL005C, strain med2, stronger effect = lower value 0.989 | locus YDL035C, strain GPR1, stronger effect = lower value 1.01 | locus YDL040C, strain nat1, stronger effect = lower value 0.989 | locus YDL074C, strain BRE1, stronger effect = lower value 0.968 | locus YDL101C, strain DUN1, stronger effect = lower value 0.995 | locus YDL134C, strain PPH21, stronger effect = lower value 1.07 | locus YDL185W, strain tfp1, stronger effect = lower value 0.947 | locus YDL192W, strain arf1, stronger effect = lower value 0.984 | locus YDR001C, strain nth1, stronger effect = lower value 0.99 | locus YDR069C, strain doa4, stronger effect = lower value 0.984 | locus YDR101C, strain arx1, stronger effect = lower value 0.956 | locus YDR137W, strain rgp1, stronger effect = lower value 0.998 | locus YDR150W, strain NUM1, stronger effect = lower value 0.997 | locus YDR159W, strain sac3, stronger effect = lower value 0.981 | locus YDR162C, strain NBP2, stronger effect = lower value 1.01 | locus YDR195W, strain ref2 0.94 | locus YDR297W, strain sur2, stronger effect = lower value 0.994 | locus YDR318W, strain mcm21, stronger effect = lower value 1.01 | locus YDR334W, strain swr1, stronger effect = lower value 0.99 | locus YDR335W, strain msn5, stronger effect = lower value 1 | locus YDR388W, stronger effect = lower value 0.994 | locus YDR392W, strain spt3, stronger effect = lower value 0.907 | locus YDR502C, strain sam2, stronger effect = lower value 1 | locus YEL003W, strain gim4, stronger effect = lower value 1.01 | locus YEL037C, strain rad23, stronger effect = lower value 1 | locus YEL061C, strain CIN8 (second series), stronger effect = lower value 0.992 | locus YEL061C, strain CIN8, stronger effect = lower value 1 | locus YER015W, strain faa2, stronger effect = lower value 1.01 | locus YER016W, strain bim1, stronger effect = lower value 0.996 | locus YER110C, stronger effect = lower value 0.975 | locus YER111C, strain swi4, stronger effect = lower value 0.998 | locus YER155C, strain BEM2 (second series), stronger effect = lower value 0.939 | locus YER155C, strain BEM2, stronger effect = lower value 0.997 | locus YER167W, strain BCK2, stronger effect = lower value 1.01 | locus YFR010W, strain ubp6, stronger effect = lower value 1.01 | locus YGL078C, strain dbp3, stronger effect = lower value 0.989 | locus YGL086W, strain mad1, stronger effect = lower value 0.954 | locus YGL167C, strain pmr1, stronger effect = lower value 0.997 | locus YGL173C, strain kem1, stronger effect = lower value 1 | locus YGL227W, strain vid30, stronger effect = lower value 0.996 | locus YGL240W, strain doc1, stronger effect = lower value 0.941 | locus YGL248W, strain PDE1, stronger effect = lower value 1.01 | locus YGL253W, strain hxk2, stronger effect = lower value 1.03 | locus YGR078C, strain PAC10, stronger effect = lower value 0.998 | locus YGR135W, strain pre9, stronger effect = lower value 1 | locus YGR229C, strain SMI1, stronger effect = lower value 1.01 | locus YGR252W, strain gcn5, stronger effect = lower value 1.17 | locus YHR013C, strain ard1, stronger effect = lower value 0.998 | locus YHR027C, strain rpn1, stronger effect = lower value 0.984 | locus YHR030C, strain SLT2, stronger effect = lower value 0.989 and 1.03 | locus YHR079C, strain IRE1 (second series), stronger effect = lower value 0.992 | locus YHR079C, strain IRE1, stronger effect = lower value 1.05 | locus YHR094C, strain hxt1, stronger effect = lower value 0.995 | locus YHR129C, strain ARP1, stronger effect = lower value 1.01 | locus YHR142W, strain chs7, stronger effect = lower value 0.995 | locus YHR200W, strain rpn10, stronger effect = lower value 0.995 | locus YIL066C, strain RNR3, stronger effect = lower value 1 | locus YIL073C, strain SPO22, stronger effect = lower value 0.986 | locus YIL125W, strain kgd1, stronger effect = lower value 0.993 | locus YIR030C, strain dcg1, stronger effect = lower value 0.997 | locus YJL092W, strain hpr5, stronger effect = lower value 1.01 | locus YJL095W, strain BCK1 (second series), stronger effect = lower value 0.993 | locus YJL095W, strain BCK1, stronger effect = lower value 0.998 and 1.02 | locus YJL115W, strain asf1, stronger effect = lower value 0.985 | locus YJL129C, strain trk1, stronger effect = lower value 1.03 | locus YJL134W, strain LCB3, stronger effect = lower value 0.991 | locus YJL154C, strain vps35, stronger effect = lower value 0.991 | locus YJL164C, strain tpk1, stronger effect = lower value 1.03 | locus YJL166W, strain qcr8, stronger effect = lower value 0.991 | locus YJL168C, strain set2, stronger effect = lower value 0.985 | locus YJL187C, strain SWE1 (second series), stronger effect = lower value 0.992 | locus YJL187C, strain SWE1, stronger effect = lower value 1.02 | locus YJR043C, strain POL32, stronger effect = lower value 1.01 | locus YJR066W, strain TOR1, stronger effect = lower value 0.952 | locus YJR075W, strain HOC1, stronger effect = lower value 0.995 | locus YKL009W, strain mrt4, stronger effect = lower value 0.964 | locus YKL068W, stronger effect = lower value 0.975 | locus YKL085W, strain MDH1 (second series), stronger effect = lower value 0.983 | locus YKL085W, strain MDH1, stronger effect = lower value 0.983 | locus YKL160W, strain elf1, stronger effect = lower value 1.02 | locus YKL190W, strain CNB1, stronger effect = lower value 1.01 | locus YKR001C, strain vps1, stronger effect = lower value 0.959 | locus YKR026C, strain gcn3, stronger effect = lower value 0.992 | locus YKR091W, strain srl3, stronger effect = lower value 0.991 | locus YLL001W, strain dnm1, stronger effect = lower value 1 | locus YLL026W, stronger effect = lower value 0.994 | locus YLL041C, strain sdh2, stronger effect = lower value 0.998 | locus YLR027C, strain aat2, stronger effect = lower value 1.01 | locus YLR039C, strain RIC1, stronger effect = lower value 0.91 | locus YLR058C, strain SHM2, stronger effect = lower value 1.01 | locus YLR102C, strain apc9, stronger effect = lower value 0.984 | locus YLR113W, strain HOG1, stronger effect = lower value 1.02 | locus YLR221C, strain rsa3, stronger effect = lower value 0.987 | locus YLR258W, strain gsy2, stronger effect = lower value 1.01 | locus YLR262C, strain YPT6 (second series), stronger effect = lower value 1 | locus YLR262C, strain YPT6, stronger effect = lower value 0.896 | locus YLR268W, strain sec22, stronger effect = lower value 0.957 | locus YLR320W, strain mms22, stronger effect = lower value 0.983 | locus YLR330W, strain CHS5, stronger effect = lower value 0.989 | locus YLR342W, strain FKS1 (second series), stronger effect = lower value 1.02 | locus YLR342W, strain FKS1, stronger effect = lower value 0.992 | locus YLR357W, strain rsc2, stronger effect = lower value 0.984 | locus YLR370C, strain arc18, stronger effect = lower value 0.992 | locus YLR371W, strain rom2, stronger effect = lower value 0.984 | locus YLR384C, strain iki3, stronger effect = lower value 0.972 | locus YLR418C, strain cdc73, stronger effect = lower value 1.06 | locus YML016C, strain PPZ1, stronger effect = lower value 0.989 | locus YML032C, strain rad52, stronger effect = lower value 1.02 | locus YML120C, strain ndi1, stronger effect = lower value 1 | locus YML124C, strain tub3, stronger effect = lower value 0.994 | locus YMR058W, strain fet3, stronger effect = lower value 1 | locus YMR078C, strain ctf18, stronger effect = lower value 0.98 | locus YMR125W, strain sto1, stronger effect = lower value 1.02 | locus YMR129W, stronger effect = lower value 1 | locus YMR205C, strain PFK2, stronger effect = lower value 1.02 | locus YMR223W, strain ubp8, stronger effect = lower value 0.995 | locus YMR231W, strain pep5, stronger effect = lower value 0.996 | locus YMR263W, strain SAP30, stronger effect = lower value 0.995 | locus YMR307W, strain GAS1, stronger effect = lower value 1.16 | locus YNL067W, strain RPL9B, stronger effect = lower value 0.998 | locus YNL071W, strain lat1, stronger effect = lower value 1 | locus YNL153C, strain GIM3, stronger effect = lower value 0.988 | locus YNL183C, strain NPR1, stronger effect = lower value 0.965 | locus YNL209W, strain ssb2, stronger effect = lower value 1 | locus YNL233W, strain BNI4, stronger effect = lower value 0.993 | locus YNL248C, strain rpa49, stronger effect = lower value 0.914 | locus YNL250W, strain rad50, stronger effect = lower value 0.935 | locus YNL271C, strain bni1, stronger effect = lower value 0.984 | locus YNL298W, strain CLA4, stronger effect = lower value 0.991 | locus YNL307C, strain MCK1, stronger effect = lower value 0.982 | locus YNL322C, strain KRE1 (second series), stronger effect = lower value 1 | locus YNR049C, strain mso1, stronger effect = lower value 1.02 | locus YNR052C, strain pop2, stronger effect = lower value 1.02 | locus YOL006C, strain TOP1, stronger effect = lower value 0.831 | locus YOL012C, strain htz1 0.879 | locus YOL147C, strain pex11, stronger effect = lower value 0.991 | locus YOR001W, strain rrp6, stronger effect = lower value 0.972 | locus YOR061W, strain CKA2, stronger effect = lower value 0.992 | locus YOR069W, strain VPS5, stronger effect = lower value 0.993 | locus YOR070C, strain gyp1, stronger effect = lower value 1 | locus YOR080W, strain dia2, stronger effect = lower value 1 | locus YOR083W, strain WHI5, stronger effect = lower value 1.02 | locus YOR106W, strain vam3, stronger effect = lower value 1.02 | locus YOR136W, strain idh2, stronger effect = lower value 0.972 | locus YOR144C, strain elg1, stronger effect = lower value 0.996 | locus YOR184W, strain ser1, stronger effect = lower value 0.978 | locus YOR231W, strain MKK1, stronger effect = lower value 1.04 | locus YOR265W, strain rbl2, stronger effect = lower value 1 | locus YOR270C, strain vph1, stronger effect = lower value 1.04 | locus YOR290C, strain snf2, stronger effect = lower value 0.994 | locus YOR316C, strain cot1, stronger effect = lower value 0.994 | locus YPL051W, strain arl3, stronger effect = lower value 1 | locus YPL078C, strain atp4, stronger effect = lower value 1.01 | locus YPL106C, strain sse1, stronger effect = lower value 0.966 | locus YPL240C, strain hsp82, stronger effect = lower value 0.992 | locus YPL241C, strain CIN2, stronger effect = lower value 1.01 | locus YPL256C, strain CLN2, stronger effect = lower value 1.04 | locus YPR119W, strain clb2, stronger effect = lower value 0.985 | locus YPR141C, strain kar3, stronger effect = lower value 0.992 | locus YPR163C, strain tif3, stronger effect = lower value 0.986 | locus YPR167C, strain met16, stronger effect = lower value 0.996 | strain wtn01, stronger effect = lower value 0.94
